Source: the supplement of paper PMC6555819

Key:
Assay in all cases: PBM binding z-score (relative to random genomic background probes); higher = stronger binding; sequences stand for … in GC…GCGATTGACAGCGTAGAATGAAGG
[1] = test system: PPARg:RXRa DBDmut IVT, anti-RXR (DBD mutation: RXRa K156A/R161A, NR concentration 270 nM, RXRa partner concentration 90 nM)
Procedure, shortened: (§1)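 Binding z-scores take random background probes as their reference. They come from custom Agilent 4×180K protein-binding microarrays incubated 1 h with ligand-free nuclear receptor dimers, with antibodies against each partner (one per run) detecting binding. Scanned fluorescence was regression-normalized.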

[2] = test system: PPARg:RXRa IVT, anti-PPARg (NR concentration 270 nM, RXRa partner concentration 90 nM)
Procedure, shortened: as §1

[3] = test system: PPARg homodimer (NR concentration 180 nM)
Procedure, shortened: as §1

[4] = test system: PXR:RXRa (NR concentration 270 nM, RXRa partner concentration 90 nM)
Procedure, shortened: as §1

[5] = test system: PXR homodimer (NR concentration 270 nM)
Procedure, shortened: as §1

[6] = test system: RARa:RXR (NR concentration 270 nM, RXRa partner concentration 90 nM)
Procedure, shortened: as §1

[7] = test system: RARa homodimer (NR concentration 270 nM)
Procedure, shortened: as §1

[8] = test system: RARb:RXRa (NR concentration 270 nM, RXRa partner concentration 90 nM)
Procedure, shortened: as §1

[9] = test system: RARb homodimer (NR concentration 270 nM)
Procedure, shortened: as §1

[10] = test system: RARg:RXRa (NR concentration 270 nM, RXRa partner concentration 90 nM)
Procedure, shortened: as §1

[11] = test system: RARg homodimer (NR concentration 270 nM)
Procedure, shortened: as §1

[12] = test system: RXRa DBDmut IVT, anti-RXR (DBD mutation: RXRa K156A/R161A, NR concentration 90 nM)
Procedure, shortened: as §1

[13] = test system: RXRa homodimer (NR concentration 180 nM)
Procedure, shortened: as §1

[14] = test system: THRa:RXRa (NR concentration 90 nM, RXRa partner concentration 90 nM)
Procedure, shortened: as §1

[15] = test system: THRa homodimer (NR concentration 90 nM)
Procedure, shortened: as §1

[16] = test system: VDR homodimer (NR concentration 270 nM)
Procedure, shortened: as §1

TCGAGTAGGTTACGGGGACATTCAGGGATGAAGA
PBM binding z-score [1]: 4.18 | PBM binding z-score [2]: 4.72 | PBM binding z-score [3]: 1.95 | PBM binding z-score [4]: 0.696 | PBM binding z-score [5]: -0.0868 | PBM binding z-score [6]: 1.17 | PBM binding z-score [7]: 0.0881 | PBM binding z-score [8]: 1.43 | PBM binding z-score [9]: 1.42 | PBM binding z-score [10]: 1.26 | PBM binding z-score [11]: 1.01 | PBM binding z-score [12]: 0.561 | PBM binding z-score [13]: 1.09 | PBM binding z-score [14]: 2.77 | PBM binding z-score [15]: 1.57 | PBM binding z-score [16]: 1.1

TCGAGTAGGTTACGGGGGGATTCAGGGATGAAGA
PBM binding z-score [1]: 4.94 | PBM binding z-score [2]: 5.45 | PBM binding z-score [3]: 3.89 | PBM binding z-score [4]: 3.86 | PBM binding z-score [5]: 2.74 | PBM binding z-score [6]: 3.13 | PBM binding z-score [7]: 2.04 | PBM binding z-score [8]: 2.8 | PBM binding z-score [9]: 1.73 | PBM binding z-score [10]: 2.76 | PBM binding z-score [11]: 2.33 | PBM binding z-score [12]: 2.47 | PBM binding z-score [13]: 2.04 | PBM binding z-score [14]: 3.42 | PBM binding z-score [15]: 1.85 | PBM binding z-score [16]: 2.02

CCGAGTAGGTTACAAGGGGGCATTCAGTGCGAAT
PBM binding z-score [1]: 4.32 | PBM binding z-score [2]: 4.29 | PBM binding z-score [3]: 1.99 | PBM binding z-score [4]: 4.6 | PBM binding z-score [5]: 5.19 | PBM binding z-score [6]: 3 | PBM binding z-score [7]: 0.759 | PBM binding z-score [8]: 2.17 | PBM binding z-score [9]: 2.41 | PBM binding z-score [10]: 2.84 | PBM binding z-score [11]: 2.42 | PBM binding z-score [12]: 1.47 | PBM binding z-score [13]: 2.1 | PBM binding z-score [14]: 3.61 | PBM binding z-score [15]: 0.507 | PBM binding z-score [16]: 3.51

TCGAGTAGGCTACGGGGGCATTCAGGGATGAAGA
PBM binding z-score [1]: 2.36 | PBM binding z-score [2]: 3.36 | PBM binding z-score [3]: 0.299 | PBM binding z-score [4]: 1.77 | PBM binding z-score [5]: 0.484 | PBM binding z-score [6]: 1.43 | PBM binding z-score [7]: -0.44 | PBM binding z-score [8]: 0.961 | PBM binding z-score [9]: 1.01 | PBM binding z-score [10]: 1.2 | PBM binding z-score [11]: 0.904 | PBM binding z-score [12]: 0.682 | PBM binding z-score [13]: 1.13 | PBM binding z-score [14]: 3.63 | PBM binding z-score [15]: 0.228 | PBM binding z-score [16]: 2.66

CGATGTAGGTTAAGGGGGTCATTCAGTTTGAAAG
PBM binding z-score [1]: 7.27 | PBM binding z-score [2]: 7.49 | PBM binding z-score [3]: 5.88 | PBM binding z-score [4]: 6.1 | PBM binding z-score [5]: 13.5 | PBM binding z-score [6]: 6.18 | PBM binding z-score [7]: 4.27 | PBM binding z-score [8]: 3.65 | PBM binding z-score [9]: 3.87 | PBM binding z-score [10]: 5.19 | PBM binding z-score [11]: 4.02 | PBM binding z-score [12]: 2.93 | PBM binding z-score [13]: 5.85 | PBM binding z-score [14]: 3.81 | PBM binding z-score [15]: 2.8 | PBM binding z-score [16]: 6.65

TCGGGTAGGTTACGGGGGCATTCAGGGATGAAGA
PBM binding z-score [1]: 4.27 | PBM binding z-score [2]: 6.24 | PBM binding z-score [3]: 3.68 | PBM binding z-score [4]: 4.2 | PBM binding z-score [5]: 3.72 | PBM binding z-score [6]: 4.12 | PBM binding z-score [7]: 1.88 | PBM binding z-score [8]: 3.35 | PBM binding z-score [9]: 3.18 | PBM binding z-score [10]: 4.23 | PBM binding z-score [11]: 4.1 | PBM binding z-score [12]: 3.04 | PBM binding z-score [13]: 3.43 | PBM binding z-score [14]: 4.32 | PBM binding z-score [15]: 3.14 | PBM binding z-score [16]: 4.85

TCGAGTCGGTTACGGGGGCATTCAGGGATGAAGA
PBM binding z-score [1]: 1.87 | PBM binding z-score [2]: 3.65 | PBM binding z-score [3]: 1.02 | PBM binding z-score [4]: 2.5 | PBM binding z-score [5]: 0.347 | PBM binding z-score [6]: 2.15 | PBM binding z-score [7]: -0.175 | PBM binding z-score [8]: 1.71 | PBM binding z-score [9]: 1.57 | PBM binding z-score [10]: 2.4 | PBM binding z-score [11]: 1.77 | PBM binding z-score [12]: 1.16 | PBM binding z-score [13]: 1.5 | PBM binding z-score [14]: 3.45 | PBM binding z-score [15]: 0.955 | PBM binding z-score [16]: 2.23

TCGAGTAGGTTACGGGGGCCTTCAGGGATGAAGA
PBM binding z-score [1]: 4.03 | PBM binding z-score [2]: 4.68 | PBM binding z-score [3]: 0.342 | PBM binding z-score [4]: 1.52 | PBM binding z-score [5]: 0.275 | PBM binding z-score [6]: 1.48 | PBM binding z-score [7]: -0.236 | PBM binding z-score [8]: 1.58 | PBM binding z-score [9]: 1.03 | PBM binding z-score [10]: 1.81 | PBM binding z-score [11]: 1.33 | PBM binding z-score [12]: 0.49 | PBM binding z-score [13]: 1.47 | PBM binding z-score [14]: 1.95 | PBM binding z-score [15]: 0.405 | PBM binding z-score [16]: 0.302

CTATGTAGTTTAAGGGGGTCATTCAGTTTGAAAG
PBM binding z-score [1]: 3.79 | PBM binding z-score [2]: 4.99 | PBM binding z-score [3]: 4.75 | PBM binding z-score [4]: 5.93 | PBM binding z-score [5]: 13.2 | PBM binding z-score [6]: 5.64 | PBM binding z-score [7]: 2.73 | PBM binding z-score [8]: 3.68 | PBM binding z-score [9]: 3.89 | PBM binding z-score [10]: 4.53 | PBM binding z-score [11]: 3.58 | PBM binding z-score [12]: 3.27 | PBM binding z-score [13]: 5.05 | PBM binding z-score [14]: 3.79 | PBM binding z-score [15]: 2.91 | PBM binding z-score [16]: 7.03

CTATGTAGGTTAAGGGGGTCATTAAGTTTGAAAG
PBM binding z-score [1]: 7.49 | PBM binding z-score [2]: 7.73 | PBM binding z-score [3]: 3.7 | PBM binding z-score [4]: 5.89 | PBM binding z-score [5]: 12.5 | PBM binding z-score [6]: 5.37 | PBM binding z-score [7]: 1.68 | PBM binding z-score [8]: 3.58 | PBM binding z-score [9]: 3.65 | PBM binding z-score [10]: 4.97 | PBM binding z-score [11]: 3.44 | PBM binding z-score [12]: 2.43 | PBM binding z-score [13]: 5.43 | PBM binding z-score [14]: 3.79 | PBM binding z-score [15]: 2.03 | PBM binding z-score [16]: 6.07

CTATGTAGGTTAAGGGGGTCATTGAGTTTGAAAG
PBM binding z-score [1]: 7.65 | PBM binding z-score [2]: 7.94 | PBM binding z-score [3]: 3.37 | PBM binding z-score [4]: 6.54 | PBM binding z-score [5]: 12.9 | PBM binding z-score [6]: 6.15 | PBM binding z-score [7]: 1.4 | PBM binding z-score [8]: 3.78 | PBM binding z-score [9]: 4.02 | PBM binding z-score [10]: 5.46 | PBM binding z-score [11]: 4.18 | PBM binding z-score [12]: 2.81 | PBM binding z-score [13]: 5.76 | PBM binding z-score [14]: 4.01 | PBM binding z-score [15]: 2.02 | PBM binding z-score [16]: 7.05

CCCAGTAGGTTACGAGGGGGCATTCAGTGCGAAT
PBM binding z-score [1]: 5.3 | PBM binding z-score [2]: 5.49 | PBM binding z-score [3]: 1.71 | PBM binding z-score [4]: 4.89 | PBM binding z-score [5]: 5.08 | PBM binding z-score [6]: 2.68 | PBM binding z-score [7]: 0.297 | PBM binding z-score [8]: 2.2 | PBM binding z-score [9]: 2.13 | PBM binding z-score [10]: 3.35 | PBM binding z-score [11]: 2.76 | PBM binding z-score [12]: 0.746 | PBM binding z-score [13]: 2.04 | PBM binding z-score [14]: 3.89 | PBM binding z-score [15]: 0.525 | PBM binding z-score [16]: 3.62

CTATGTAGCTTAAGGGGGTCATTCAGTTTGAAAG
PBM binding z-score [1]: 2.86 | PBM binding z-score [2]: 4.78 | PBM binding z-score [3]: 3.12 | PBM binding z-score [4]: 5.52 | PBM binding z-score [5]: 10 | PBM binding z-score [6]: 5.18 | PBM binding z-score [7]: 1.84 | PBM binding z-score [8]: 3.33 | PBM binding z-score [9]: 3.58 | PBM binding z-score [10]: 4.42 | PBM binding z-score [11]: 3.15 | PBM binding z-score [12]: 2.56 | PBM binding z-score [13]: 5.27 | PBM binding z-score [14]: 3.69 | PBM binding z-score [15]: 2.41 | PBM binding z-score [16]: 6.05

TCGAGTAGGTTAAGGGGGCATTCAGGGATGAAGA
PBM binding z-score [1]: 4.21 | PBM binding z-score [2]: 4.69 | PBM binding z-score [3]: 2.85 | PBM binding z-score [4]: 2.67 | PBM binding z-score [5]: 1.9 | PBM binding z-score [6]: 2.87 | PBM binding z-score [7]: 1.41 | PBM binding z-score [8]: 2.47 | PBM binding z-score [9]: 2.37 | PBM binding z-score [10]: 3.17 | PBM binding z-score [11]: 2.01 | PBM binding z-score [12]: 1.92 | PBM binding z-score [13]: 2.62 | PBM binding z-score [14]: 3.58 | PBM binding z-score [15]: 1.48 | PBM binding z-score [16]: 3.24
